According to PubChem BioAssay (NCATS):
Values joined by “and” are separate entries in the source; they are usually repeats but may differ in a detail not shown here. Identical values can stand only once. Results filed as inconclusive are left out. Active and inactive are the calls of the source. Unless noted, calls come from the whole dose curve.

How the values were obtained:
[1] = target: Peroxisome proliferator-activated receptor delta (Homo sapiens) (UniProt Q03181); assay: qHTS assay for small molecule agonists of peroxisome proliferator-activated receptor delta signaling (AID 588534);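 note: 0% = DMSO basal wells and 100% = positive control agonist at 10 µM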
Procedure, shortened: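 Reporter cells were plated and held 5 hrs at 37 C before compounds were added. After 18 hrs at 37 C, CCF4 dye was loaded for 2 hrs at RT and fluorescence measured.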

[2] = qHTS assay for small molecule antagonists of peroxisome proliferator-activated receptor delta signaling (AID 588535); conditions: HEK293T PPARd-UAS-bla, beta-lactamase FRET ratio, 18 h; 460 nm channel;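 note: cells co-treated with a PPAR-delta agonist as stimulator during compound exposure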
Procedure, shortened: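 GeneBLAzer PPAR-delta-UAS-bla HEK293T cells in medium with 2% charcoal/dextran FBS were preincubated 5 hrs at 37 C, then given compounds, incubated 18 hrs at 37 C, and read by CCF4 beta-lactamase fluorescence; IC50 from Hill fits.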

[3] = target: Vitamin D3 receptor (Homo sapiens) (UniProt P11473); assay: qHTS assay for small molecule agonists of vitamin D receptor signaling (AID 588543);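 note: 0% = DMSO basal and 100% = reference agonist control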
Procedure, shortened: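 GeneBLAzer VDR-UAS-bla HEK293T cells in 2% charcoal-stripped FBS medium were dosed with compound titrations for 16 h at 37 °C; CCF4 β-lactamase readout (405 nm ex, 460/530 nm em). EC50 and efficacy from Hill fits, normalized to 50 nM calcitriol (100%) and DMSO (0%).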

[4] = target: Thyroid hormone receptor beta (Homo sapiens) (UniProt P10828); assay: qHTS assay for small molecule antagonists of thyroid hormone receptor beta signaling (AID 588547; active = well fitted inhibition curve with a large enough effect in the signal ratio, with a control signal flat, not every such curve was filed as active; the % refers to the signal ratio;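 note: cells stimulated with 0.4 nM T3 agonist during compound exposure; series mostly up to about 77 µM; % is set by controls: 0 for no effect and ±100 for the full control effect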); conditions: TR-UAS-bla HEK293, beta-lactamase ratio, antagonist mode, 18 h
Procedure, shortened: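 TR-UAS-bla GripTite HEK293 cells in 2% charcoal/dextran FBS medium were preincubated 4 h at 37 C, given compound (0.59 nM to 92 uM) plus 0.4 nM T3 (final) for 18 h, then CCF4 for 2 h at RT; Hill fit gave IC50.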

[5] = qHTS assay for environmental chemicals that activate the Aryl hydrocarbon Receptor (AhR) signaling pathway (AID 651777; active = well fitted curve in the direction sought with a large enough effect; an effect the other way counts as inactive or inconclusive; note: nearly all actives have a fitted effect of over 15% in size; note: potency is the fitted concentration of half-maximal effect; for activation: % of control where 0% means no effect); conditions: 1A2-DRE human hepatoma cells, luciferase, 24 h; activation: stronger effect = higher value
Procedure, shortened: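 Following a 24 hr incubation with test chemicals at 37 C and 5% CO2, 1A2-DRE human hepatoma cells received One-Glo reagent; after 30 min at room temperature, luciferase output reflected CYP1A2 induction via AhR.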

[6] = target: Peroxisome proliferator-activated receptor alpha (Homo sapiens) (UniProt Q07869); assay: qHTS assay for small molecule agonists of the peroxisome proliferator-activated receptor alpha (PPARalpha) signaling pathway (AID 651778; active = well fitted curve in the direction sought with a large enough effect; an effect the other way counts as inactive or inconclusive; note: potency is the fitted concentration of half-maximal effect; for max response: % of control where 0% means no effect); conditions: PathHunter PPARalpha complementation, chemiluminescence, 6 h; max response: stronger effect = higher value
Procedure, shortened: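 Cells plated at 2,000/well and held overnight at 37 C, 5% CO2, then compound added by pin tool for 6 hr; after PathHunter detection reagent and 60 min at room temperature, chemiluminescence from enzyme complementation was read.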

[7] = qHTS assay for small molecule agonists of the antioxidant response element (ARE) signaling pathway measured by Nrf2-dependant transcriptional activity - cell viability counter screen (AID 720653; active = well fitted curve in the direction sought with a large enough effect in the repeat runs; an effect the other way counts as inactive or inconclusive; note: % is set by controls: 0 for no effect and ±100 for the full control effect); conditions: ARE-bla HepG2 viability, CellTiter-Glo ATP luminescence, 16 h; max response: stronger effect = lower value
Procedure, shortened: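 ARE-bla HepG2 cells (2,000/well) rested 5 hrs at 37C/5% CO2, then exposed to compounds in DMSO for 16 hrs. Viability was read in the same wells as intracellular ATP by luminescence, 30 min at room temperature after reagent addition.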

[8] = qHTS assay for cell viability of HEK293 cells (AID 743288; active = well fitted curve in the direction sought with a large enough effect; an effect the other way counts as inactive or inconclusive; note: % is set by controls: 0 for no effect and ±100 for the full control effect; nearly all actives have a fitted effect of over 50% in size); conditions: ATP luminescence (CellTiter-Glo), 18 h; max response: stronger effect = lower value
Procedure, shortened: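 Parental HEK293 cells were seeded at 2,000 cells/well, rested at least 5 h at 37 C, then exposed to compounds in DMSO for 18 h at 37 C. Viability was read as ATP-dependent luciferase luminescence after 30 min at room temperature.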

[9] = target: Bile acid receptor (Homo sapiens) (UniProt Q96RI1); assay: qHTS assay for small molecule agonists of farnesoid X receptor signaling (AID 588527); conditions: HEK293T FXR-UAS-bla, beta-lactamase ratio, 16 h; activation: stronger effect = higher value;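 note: series mostly up to about 77 µM; 0% = vehicle basal and 100% = reference agonist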
Procedure, shortened: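 Read-out: beta-lactamase reporter fluorescence with CCF4 substrate in GeneBLAzer FXR-UAS-bla HEK293T cells, after 16 h compound exposure at 37 C. Response scaled between DMSO basal (0%) and chenodeoxycholic acid at 100 uM (100%).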

[10] = target: Thyroid hormone receptor beta (Homo sapiens) (UniProt P10828); assay: qHTS assay for small molecule agonists of thyroid hormone receptor beta signaling (AID 588545);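 note: 0% = DMSO only and 100% = 10 nM T3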
Procedure, shortened: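 Compounds were tested as agonists in TR-UAS-bla-GripTite HEK 293 cells. After 18 hrs at 37 C, CCF4 substrate was added and fluorescence read after 2 hrs at room temperature.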

[11] = qHTS assay for small molecule agonists of the antioxidant response element (ARE) signaling pathway measured by Nrf2-dependant transcriptional activity (AID 720636; active = well fitted curve in the direction sought with a large enough effect in the repeat runs; an effect the other way counts as inactive or inconclusive;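 note: HepG2 cells with an ARE-driven luciferase reporter; % of control where 0% means no effect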)
Procedure, shortened: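 ONE-Glo luminescence, read 30 min after reagent addition at room temperature, reflected ARE reporter activity in HepG2 cells that had been incubated with compound for 16 hr at 37 C in 1% dialyzed FBS.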

[12] = qHTS assay for small molecule agonists of retinoid X receptor alpha signaling (AID 588544); conditions: HEK293T RXRa-UAS-bla, beta-lactamase reporter, 18 h; 530 nm emission; note: potency is the fitted concentration of half-maximal effect;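 for activation: 0% = DMSO basal wells and 100% = reference agonist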
[13] = target: Retinoic acid receptor RXR-alpha (Homo sapiens) (UniProt P19793); assay: as above
[14] = qHTS assay for cell viability of the p53RE-bla HCT-116 cell line (AID 743292; active = well fitted curve in the direction sought with a large enough effect; an effect the other way counts as inactive or inconclusive; note: % is set by controls: 0 for no effect and ±100 for the full control effect; nearly all actives have a fitted effect of over 55% in size)
Procedure, shortened: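 After plating at 4,000 cells per well and a 5 h rest at 37 C, HCT-116 cells carrying p53RE-bla received test chemicals in DMSO. Sixteen hours later at 37 C, CellTiter-Glo was added and luminescence recorded following 30 min at room temperature.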

[15] = target: Nuclear receptor subfamily 1 group I member 2 (Rattus norvegicus) (UniProt Q9R1A7); assay: qHTS assay for small molecule activators of the rat pregnane X receptor (rPXR) signaling pathway (AID 651751; call rule not given here; note: 0% is about no effect); conditions: rPXR reporter cells, luciferase (One-Glo), 24 h
[16] = target: Glucocorticoid receptor (Homo sapiens) (UniProt P04150); assay: qHTS assay for small molecule antagonists of glucocorticoid receptor signaling (AID 588533; active = well fitted inhibition curve with a large enough effect in the signal ratio, with a control signal flat, not every such curve was filed as active; the % refers to the signal ratio;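 note: cells stimulated with 2 nM dexamethasone as agonist; % is set by controls: 0 for no effect and ±100 for the full control effect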)
Procedure, shortened: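 Antagonist-mode qHTS: compound titrations added to GRE-bla HeLa cells, then dexamethasone 2 nM final; 18 h, 37 C. CCF4 FRET fluorescence normalized to dexamethasone and DMSO; IC50 from Hill fit.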

[17] = qHTS assay for small molecule antagonists of retinoid X receptor alpha signaling (AID 588546; active = well fitted inhibition curve with a large enough effect in the signal ratio, with a control signal flat, not every such curve was filed as active; the % refers to the signal ratio;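 note: cells stimulated with 9-cis-retinoic acid as agonist; % is set by controls: 0 for no effect and ±100 for the full control effect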); conditions: HEK293T RXRa-UAS-bla, beta-lactamase ratio, antagonist mode; measured here: W530 green channel, cytotoxicity proxy
Procedure, shortened: (§1)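 Beta-lactamase reporter inhibition, read as CCF4 fluorescence ratio (ex 405, em 460/530 nm) after 2 h at RT. HEK293T UAS-bla cells, 2500/well, were stimulated with 9-cis-RA at 500 or 100 nM final alongside test compound for 18 h at 37 C.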

[18] = target: Retinoic acid receptor RXR-alpha (Homo sapiens) (UniProt P19793); assay: as above; conditions: HEK293T RXRa-UAS-bla, beta-lactamase ratio, antagonist mode
Procedure, shortened: as §1

[19] = qHTS assay for small molecule activators of the p53 signaling pathway (AID 651743; active = well fitted activation curve with a large enough effect in the signal ratio, not every such curve was filed as active; the % refers to the signal ratio; note: series mostly up to about 92 µM; % of control where 0% means no effect); conditions: HCT-116 p53RE-bla, beta-lactamase FRET ratio, 16 h; activation: stronger effect = higher value
Procedure, shortened: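 p53RE-bla HCT-116 cells with a stably integrated beta-lactamase reporter under p53 response elements were plated, rested 5 hours at 37 C/5% CO2, then exposed to compounds in DMSO for 16 hours at 37 C. LiveBLAzer B/G FRET substrate was read after 2 hours at room temperature.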

[20] = target: Vitamin D3 receptor (Homo sapiens) (UniProt P11473); assay: qHTS assay for small molecule antagonists of vitamin D receptor signaling (AID 588541)
Procedure, shortened: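 VDR-UAS-bla HEK293T cells (2000/well, 2% charcoal-stripped FBS) were treated with titrated compounds plus 1-alpha,25-dihydroxyvitamin D3 (50 nM or 3 nM final) for 16 h at 37 C. CCF4 beta-lactamase fluorescence was read; Hill fits gave IC50.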

Vitamin D3 receptor (Homo sapiens), sequence (P11473 whole entry, looked up): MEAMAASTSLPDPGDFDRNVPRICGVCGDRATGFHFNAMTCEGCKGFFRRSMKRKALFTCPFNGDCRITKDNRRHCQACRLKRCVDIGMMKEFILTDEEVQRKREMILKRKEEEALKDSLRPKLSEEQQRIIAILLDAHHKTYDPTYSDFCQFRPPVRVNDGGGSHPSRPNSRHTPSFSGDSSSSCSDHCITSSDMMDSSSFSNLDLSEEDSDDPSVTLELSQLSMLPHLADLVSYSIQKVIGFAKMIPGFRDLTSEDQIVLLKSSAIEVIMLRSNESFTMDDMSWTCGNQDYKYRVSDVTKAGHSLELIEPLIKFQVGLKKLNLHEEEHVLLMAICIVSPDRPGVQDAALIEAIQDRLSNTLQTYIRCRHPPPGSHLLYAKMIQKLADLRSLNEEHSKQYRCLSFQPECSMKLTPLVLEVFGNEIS
Thyroid hormone receptor beta (Homo sapiens), sequence (P10828 whole entry, looked up): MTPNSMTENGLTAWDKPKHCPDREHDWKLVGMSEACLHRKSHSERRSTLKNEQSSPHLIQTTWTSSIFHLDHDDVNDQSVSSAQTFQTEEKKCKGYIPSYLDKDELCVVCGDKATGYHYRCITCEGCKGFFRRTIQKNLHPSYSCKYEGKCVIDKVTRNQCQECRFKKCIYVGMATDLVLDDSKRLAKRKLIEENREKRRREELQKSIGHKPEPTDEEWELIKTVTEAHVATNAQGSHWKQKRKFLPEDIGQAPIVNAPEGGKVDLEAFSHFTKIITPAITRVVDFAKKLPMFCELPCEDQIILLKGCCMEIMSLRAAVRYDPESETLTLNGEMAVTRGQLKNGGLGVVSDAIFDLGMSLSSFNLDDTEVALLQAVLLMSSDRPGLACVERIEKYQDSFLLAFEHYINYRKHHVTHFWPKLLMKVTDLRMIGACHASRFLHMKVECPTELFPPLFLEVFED
Glucocorticoid receptor (Homo sapiens), sequence (P04150 whole entry, looked up): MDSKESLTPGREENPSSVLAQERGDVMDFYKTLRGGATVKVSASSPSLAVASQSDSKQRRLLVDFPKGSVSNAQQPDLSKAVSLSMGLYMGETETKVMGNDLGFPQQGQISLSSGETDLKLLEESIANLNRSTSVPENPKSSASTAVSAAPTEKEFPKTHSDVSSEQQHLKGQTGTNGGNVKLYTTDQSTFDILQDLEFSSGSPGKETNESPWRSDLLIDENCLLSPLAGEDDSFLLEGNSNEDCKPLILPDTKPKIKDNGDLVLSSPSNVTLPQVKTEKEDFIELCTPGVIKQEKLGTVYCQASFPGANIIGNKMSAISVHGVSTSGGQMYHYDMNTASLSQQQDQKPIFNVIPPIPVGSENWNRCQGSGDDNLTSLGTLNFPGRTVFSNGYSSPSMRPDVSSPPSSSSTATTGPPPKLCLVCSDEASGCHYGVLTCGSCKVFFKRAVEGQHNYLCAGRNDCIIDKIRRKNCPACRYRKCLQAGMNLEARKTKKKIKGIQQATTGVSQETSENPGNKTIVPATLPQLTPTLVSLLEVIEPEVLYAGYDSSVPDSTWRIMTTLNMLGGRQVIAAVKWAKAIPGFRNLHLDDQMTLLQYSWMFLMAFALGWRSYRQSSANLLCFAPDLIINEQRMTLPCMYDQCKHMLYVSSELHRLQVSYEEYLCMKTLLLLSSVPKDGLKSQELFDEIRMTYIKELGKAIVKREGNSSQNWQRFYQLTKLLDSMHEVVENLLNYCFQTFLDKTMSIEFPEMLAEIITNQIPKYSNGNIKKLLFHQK
Retinoic acid receptor RXR-alpha (Homo sapiens), sequence (P19793 whole entry, looked up): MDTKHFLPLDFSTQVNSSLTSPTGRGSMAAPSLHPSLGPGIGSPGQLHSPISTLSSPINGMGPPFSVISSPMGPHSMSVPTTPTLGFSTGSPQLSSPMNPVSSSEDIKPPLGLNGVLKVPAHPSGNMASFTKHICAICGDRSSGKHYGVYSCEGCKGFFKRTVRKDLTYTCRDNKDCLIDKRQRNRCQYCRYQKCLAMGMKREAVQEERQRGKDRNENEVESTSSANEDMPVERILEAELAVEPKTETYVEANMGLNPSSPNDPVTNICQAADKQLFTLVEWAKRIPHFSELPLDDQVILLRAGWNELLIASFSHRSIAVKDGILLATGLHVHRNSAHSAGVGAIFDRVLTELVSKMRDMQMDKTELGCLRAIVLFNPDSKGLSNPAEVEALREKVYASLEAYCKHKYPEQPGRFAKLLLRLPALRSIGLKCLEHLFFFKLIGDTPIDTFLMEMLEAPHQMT
Bile acid receptor (Homo sapiens), sequence (Q96RI1 whole entry, looked up): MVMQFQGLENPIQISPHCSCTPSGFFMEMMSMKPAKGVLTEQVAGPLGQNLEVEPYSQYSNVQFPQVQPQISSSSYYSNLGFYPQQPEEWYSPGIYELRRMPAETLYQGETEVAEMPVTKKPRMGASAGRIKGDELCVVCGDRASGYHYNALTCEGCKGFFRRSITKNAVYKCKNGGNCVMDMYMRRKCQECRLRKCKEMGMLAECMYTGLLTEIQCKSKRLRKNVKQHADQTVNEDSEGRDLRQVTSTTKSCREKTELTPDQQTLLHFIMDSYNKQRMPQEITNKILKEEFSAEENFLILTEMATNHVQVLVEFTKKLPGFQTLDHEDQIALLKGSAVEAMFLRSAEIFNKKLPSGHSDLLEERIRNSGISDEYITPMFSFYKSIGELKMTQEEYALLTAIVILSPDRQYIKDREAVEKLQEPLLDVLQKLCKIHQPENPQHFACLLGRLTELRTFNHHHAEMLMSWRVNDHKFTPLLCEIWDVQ
Nuclear receptor subfamily 1 group I member 2 (Rattus norvegicus), sequence (Q9R1A7 whole entry, looked up): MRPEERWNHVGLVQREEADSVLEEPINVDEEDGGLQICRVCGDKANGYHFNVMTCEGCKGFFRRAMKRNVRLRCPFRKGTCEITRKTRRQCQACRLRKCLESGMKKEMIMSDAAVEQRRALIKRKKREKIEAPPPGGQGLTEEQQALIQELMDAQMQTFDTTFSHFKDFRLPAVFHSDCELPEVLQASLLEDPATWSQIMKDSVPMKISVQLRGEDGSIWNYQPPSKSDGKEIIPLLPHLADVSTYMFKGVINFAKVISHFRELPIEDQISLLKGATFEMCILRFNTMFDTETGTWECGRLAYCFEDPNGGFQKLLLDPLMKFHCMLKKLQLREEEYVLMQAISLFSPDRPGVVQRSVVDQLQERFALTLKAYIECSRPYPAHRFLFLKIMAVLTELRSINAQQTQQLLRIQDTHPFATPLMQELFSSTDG
Peroxisome proliferator-activated receptor delta (Homo sapiens), sequence (Q03181 whole entry, looked up): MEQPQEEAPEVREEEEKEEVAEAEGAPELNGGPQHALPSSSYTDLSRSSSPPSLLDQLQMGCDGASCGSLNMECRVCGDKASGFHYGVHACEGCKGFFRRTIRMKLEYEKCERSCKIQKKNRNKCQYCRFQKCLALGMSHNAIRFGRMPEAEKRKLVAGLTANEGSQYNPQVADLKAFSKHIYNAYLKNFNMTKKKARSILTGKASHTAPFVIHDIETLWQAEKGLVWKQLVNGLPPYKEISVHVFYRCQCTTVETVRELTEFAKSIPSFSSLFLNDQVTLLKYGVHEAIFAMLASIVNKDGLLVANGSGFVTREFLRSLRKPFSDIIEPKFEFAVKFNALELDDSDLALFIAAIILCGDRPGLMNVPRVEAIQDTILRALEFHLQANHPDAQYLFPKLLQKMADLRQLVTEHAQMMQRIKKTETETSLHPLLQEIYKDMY
Peroxisome proliferator-activated receptor alpha (Homo sapiens), sequence (Q07869 whole entry, looked up): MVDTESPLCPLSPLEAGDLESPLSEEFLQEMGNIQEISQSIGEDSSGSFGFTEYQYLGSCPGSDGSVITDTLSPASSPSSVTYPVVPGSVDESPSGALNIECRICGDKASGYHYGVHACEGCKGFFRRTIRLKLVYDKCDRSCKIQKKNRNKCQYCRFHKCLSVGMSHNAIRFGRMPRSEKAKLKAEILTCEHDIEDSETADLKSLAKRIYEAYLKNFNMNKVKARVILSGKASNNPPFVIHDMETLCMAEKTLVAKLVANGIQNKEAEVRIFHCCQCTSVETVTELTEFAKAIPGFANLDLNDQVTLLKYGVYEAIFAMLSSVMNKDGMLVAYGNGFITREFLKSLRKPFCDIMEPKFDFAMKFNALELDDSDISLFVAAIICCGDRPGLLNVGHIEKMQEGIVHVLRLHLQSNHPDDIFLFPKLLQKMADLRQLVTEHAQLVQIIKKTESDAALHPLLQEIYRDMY

CCOc1cc(C(C)(C)C)ccc1C1COC(c2c(F)cccc2F)=N1 (stereo not drawn)
outcome [1]: inactive | max response [2]: -21.7% | outcome [3]: inactive | activity change % (negative = inhibition) [4]: -28.7% (inactive) | activation [5]: 6.58% (inactive) | max response [6]: 6.72% (inactive) | max response [7]: -8.55% (inactive) | max response [8]: -20% (inactive)

c1ccc2c(c1)c1cccc3ccc4cccc2c4c31
activation [9]: -3.29% (inactive) and 7.3% (inactive) | outcome [1]: inactive | outcome [3]: inactive | Potency [10]: inactive | Potency [11]: inactive

O=[N+]([O-])c1ccc2ccc3cccc4ccc1c2c34
activation [9]: -3.28% (inactive) | outcome [3]: inactive | max response [12]: 19.4% | Potency [13]: inactive | Potency [10]: inactive | activity change % (negative = inhibition) [4]: -20.5% (inactive) | activation [5]: 2.13% (inactive) | max response [6]: -0.269% (inactive) | max response [7]: -9.82% (inactive) | max response [8]: -25% (inactive) | Potency [14]: inactive | max response [15]: 3% (inactive)

O=[N+]([O-])c1ccc(Nc2ccccc2)cc1
activation [9]: 0.7% (inactive) | Potency [16]: inactive | outcome [3]: inactive | Potency [10]: inactive | max response [17]: -4.45% | max response [18]: -16.2% (inactive) | activity change % (negative = inhibition) [4]: -15.7% (inactive) | activation [19]: -0.549% (inactive) | activation [5]: 5.27% (inactive) | max response [6]: -1.55% (inactive) | max response [7]: -13.2% (inactive) | max response [8]: 1.82% (inactive) | Potency [14]: inactive

CCNc1nc(NC(C)C)nc(OC)n1
activation [9]: -2.29% (inactive) | Potency [16]: inactive | outcome [1]: inactive | max response [2]: 24.4% | Potency [20]: inactive | outcome [3]: inactive | max response [12]: -5.81% | Potency [13]: inactive | Potency [10]: inactive | max response [17]: -8.69% | max response [18]: 2.56% (inactive) | activation [19]: -0.985% (inactive) | activation [5]: 0.686% (inactive) | Potency [11]: inactive | max response [7]: 6.46% (inactive) | max response [8]: 0.985% (inactive) | Potency [14]: inactive | max response [15]: 0.846% (inactive)

FC(F)C(F)(F)OCC(Cn1cncn1)c1ccc(Cl)cc1Cl (stereo not drawn)
activation [9]: 1.13% (inactive) | Potency [16]: inactive | outcome [1]: inactive | Potency [20]: inactive | outcome [3]: inactive | max response [12]: 14% | Potency [13]: inactive | max response [17]: -6.39% | max response [18]: 4.82% (inactive) | activation [19]: 0.478% (inactive) | activation [5]: 2.65% (inactive) | max response [6]: -0.725% (inactive) | Potency [11]: inactive | max response [7]: 4.71% (inactive) | max response [8]: -9.21% (inactive) | Potency [14]: inactive

N#Cc1cc(Br)c(O)c(Br)c1
activation [9]: 1.36% (inactive) | Potency [16]: inactive | outcome [1]: inactive | max response [12]: -9.28% | Potency [13]: 15.8 µM (active) | Potency [10]: inactive | max response [17]: -9.47% | max response [18]: 1.7% (inactive) | activity change % (negative = inhibition) [4]: 6.22% (inactive) | activation [19]: 5.1% (inactive) | activation [5]: 1.12% (inactive) | Potency [6]: 25.1 µM (active) | Potency [11]: inactive | max response [7]: -28.2% (inactive) | max response [8]: -7.19% (inactive) | Potency [14]: inactive | max response [15]: -9.3% (inactive)

CCS(=O)(=O)c1cccnc1S(=O)(=O)NC(=O)Nc1nc(OC)cc(OC)n1
activation [9]: 0.0623% (inactive) | Potency [16]: inactive | max response [2]: -45% | Potency [20]: inactive | outcome [3]: inactive | Potency [10]: inactive | max response [17]: -3.64% | max response [18]: 8.72% (inactive) | activation [19]: -3.66% (inactive) | Potency [5]: 31.6 µM (active) | max response [6]: -2.57% (inactive) | max response [7]: 15.3% (inactive) | max response [8]: -6.2% (inactive) | Potency [14]: inactive | max response [15]: -1.1% (inactive)

CC(C)C1(C)N=C(c2ncccc2C(=O)O)NC1=O (stereo not drawn)
activation [9]: -1.77% (inactive) | Potency [16]: inactive | outcome [1]: inactive | max response [2]: 7.61% | Potency [20]: inactive | outcome [3]: inactive | max response [12]: -12.1% | Potency [13]: inactive | max response [17]: -22% | max response [18]: -0.742% (inactive) | activity change % (negative = inhibition) [4]: 2.89% (inactive) | activation [19]: -4.94% (inactive) | activation [5]: -1.56% (inactive) | max response [6]: -1.4% (inactive) | Potency [11]: inactive | max response [7]: -6.07% (inactive) | max response [8]: 8% (inactive) | Potency [14]: inactive | max response [15]: -3.34% (inactive)
